Measured values: PubChem BioAssay (Tox21)
Inconclusive results are not listed. Where a call stands in place of a potency, no number is given. Active and inactive are the calls of the source. Calls come from the whole dose curve; as a rule, active = well fitted cell-killing curve with a large enough effect in the repeat runs; inconclusive = weak or mixed curves, or effect the other way; inactive = flat fitted curve, though single readings scatter.

Assay: qHTS RealTime-Glo MT Cell Viability Assay in HepG2 cells - 40 hour (AID 1224870); note: nearly all actives have a fitted effect of over 50% in size
Settings: RealTime-Glo luminescence; series mostly up to 76.8 µM
Description: National Center for Advancing Translational Sciences [NCATS]
NIH Chemical Genomics Center [NCGC]
U.S. Environmental Protection Agency [EPA]
National Institutes of Environmental Health Sciences [NIEHS]
National Toxicology Program [NTP]
U.S. Food and Drug Administration [FDA]
Measure of cell viability is critical in the cell-base assay. Analysis of cell viability is necessary for the characterization of cell responses to cytotoxic drugs and environmental stress. A RealTime-Glo MT Cell Viability Assay to monitor cell viability in real time of continues cell culture during 40 hours of compound treatment was used to screen Tox21 10K library compounds in HepG2 cells. The RealTime-Glo MT Cell Viability Assay is a nonlytic, homogeneous, bioluminescent method to measure cell viability in real time using a simple, plate-based method. The assay involves adding NanoLuc luciferase and a cell-permeant prosubstrate to cells in culture. Viable cells reduce the proprietary prosubstrate to generate a substrate for NanoLuc luciferase. This substrate diffuses from cells into the surrounding culture medium, where it is rapidly used by the NanoLuc Enzyme to produce a luminescent signal. The signal correlates with the number of viable cells, making the assay well suited for cytotoxicity studies.
Tox21 Assay Protocol Summary:
The mixture of HepG2 cell suspension and reagents were dispensed at 600cells/6 ul/well in 1536-well tissue culture treated black solid bottom plates using a Multidrop dispenser. After the assay plates were incubated at a 37 C/5% CO2 incubator for 5 hours, 23 nL of compounds dissolved in DMSO, positive and negative controls was transferred to the assay plate by a pintool work station. The plates were incubated at 37 C for 40 hours. The luminescence intensity were measured at 0h, 8h, 16h, 24h, 32h and 40h time points using ViewLux plate reader during compound treatment.
Potency is the fitted concentration of half-maximal effect.

| SMILES | Potency |
| --- | --- |
| COc1cnc(OC)n2nc(NS(=O)(=O)c3c(OCC(F)F)cccc3C(F)(F)F)nc12 | inactive |
| CCC[CH2][Sn]([CH2]CCC)([CH2]CCC)[O][Sn]([CH2]CCC)([CH2]CCC)[CH2]CCC | 537 nM (active) |
| COc1ccc2[nH]cc(CCN(C(C)C)C(C)C)c2c1 | inactive |
| CN1C(=O)[C@@H](NC(=O)c2cc3ccccc3[nH]2)N=C(c2ccccc2)c2ccccc21 | inactive |
| COP(=O)(OC)Oc1ccc([N+](=O)[O-])cc1 | inactive |
| CC(Cc1ccccc1)N(C)Cc1ccco1 (stereo not given) | inactive |
| C[C@]12C/C(=C/O)C(=O)C[C@@H]1CC[C@@H]1[C@@H]2CC[C@@]2(C)[C@H]1CC[C@]2(C)O | inactive |
| O.O.O.O=C([O-])[C@H]([O-])[C@@H]([O-])C(=O)[O-].O=C([O-])[C@H]([O-])[C@@H]([O-])C(=O)[O-].[K+].[K+].[Sb+3].[Sb+3] | inactive |
| CNC(=O)/C=C(\C)OP(=O)(OC)OC | inactive |
| Cc1cccc(Cc2cnc[nH]2)c1C | inactive |
| CCC[CH2][Sn]([CH2]CCC)([O]C(C)=O)[O]C(C)=O | 175 nM (active) |
| CC(Cl)CCl (stereo not given) | inactive |
| Cc1nn(-c2cc(NS(C)(=O)=O)c(Cl)cc2Cl)c(=O)n1C(F)F | inactive |
| CCCN | inactive |
| C#CC1(O)CCCCC1 | inactive |
| Oc1ccc(Cl)c(Cl)c1 | inactive |
| c1ccc(N=NNc2ccccc2)cc1 | inactive |
| ClCBr | inactive |
| CC(C)[C@@H](Nc1ccc(C(F)(F)F)cc1Cl)C(=O)OC(C#N)c1cccc(Oc2ccccc2)c1 (stereo not given in full) | inactive |
| CN=C=O | inactive |

| SMILES | Potency |
| --- | --- |
| O=C(Cl)c1ccccc1F | inactive |
| CSC(C)(C)/C=N/O | inactive |
| Oc1ccc([C@H]2CNCc3c2ccc(O)c3O)cc1O | inactive |
| Nc1c(Cl)c(Cl)c(Cl)c(Cl)c1Cl | inactive |
| O=[N+]([O-])[O-].[Tl+] | inactive |
| Nc1ccc(N=Nc2ccccc2)cc1 | inactive |
| O=C(NC(=O)c1ccccc1Cl)Nc1ccc(OC(F)(F)F)cc1 | inactive |
| Nc1ccc(Cl)cc1C(=O)c1ccccc1F | inactive |
| CSC1=N[C@@](C)(c2ccccc2)C(=O)N1Nc1ccccc1 | inactive |
| O.O.O.O.O.O.O.O=S(=O)([O-])[O-].[Co+2] | inactive |
| C=CC(=C)C | inactive |
| BrCCCBr | inactive |
| CC(=O)[O-].CC(=O)[O-].O.O.O.[Pb+2] | inactive |
| CCCCN(CCCC)C(=S)[S-].CCCCN(CCCC)C(=S)[S-].[Ni+2] | inactive |
| CCCCc1ccccc1 | inactive |
| CC(C)=CCN1CC[C@@]2(C)c3cc(O)ccc3C[C@@H]1[C@@H]2C | inactive |
| OCC(Br)CBr (stereo not given) | inactive |
| [C-]1=CC=CC1.[Cl][Zr+2][Cl].c1cc[cH-]c1 | inactive |
| O=C(CCCCl)c1ccc(F)cc1 | inactive |
| COC(=O)C(C)N(C(=O)c1ccco1)c1c(C)cccc1C (stereo not given) | inactive |
